Data on five compounds can be found in PubChem BioAssay AID449728 (The Scripps Research Institute Molecular Screening Center, 2010).

Each structure is given as a SMILES string. The campaign covered roughly 330,000 compounds. About 900 (0.27%) were called active. Shown is part of a subset that was picked to be rich in actives. Values without a mark were called inactive.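 How the source made its calls: active means inhibition above the campaign's mean inhibition across all tested compounds plus 3 SD (cut at about 9.9% in these data); inactive means the rest.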

The nature of this experiment: E. coli V3065 growth inhibition, primary screen, counter-screen for AddAB inhibitor project, absorbance, OD600 (AID 449728). To be noted: 18 h, at 11.9 µM, active compounds read high. For orientation: A counterscreen serves to expose hits that act by an unwanted route or on another target.
In general, inhibition refers to the drop in the measured response relative to a control, in per cent. For the compound `O=c1[nH]c(=O)n(-c2ccc(F)cc2)c(O)c1C=NCCN1CCCCC1`, the inhibition is -0.49%.

Consider `O=[N+]([O-])c1cnc2ccc3ccccc3c2c1`, for which the inhibition was 53.1% (active). The same measure for `COCCNC(=O)CN1C2CCC1CC(O)(c1cccnc1)C2` (stereo not given): -3.36%; for `C/C(=N/O)c1ccc2ccc3ccccc3c2c1`: 1.2%; for `Cc1ccc(-n2c(-c3ccc([N+](=O)[O-])cc3)nc3ccccc3c2=O)cc1`: -0.79%.
